In the library only some 27% were active in any assay of this set; here they are far more common.
CYP2C19 act: activators of human cytochrome P450 2C19. P33261. recombinant CYP2C19, luciferin-H EGE luminescence; stronger effect = higher value; 0 = fully inhibited enzyme, 1 = untreated enzyme. activation factor at 5 µM. 96,000 tested, under 10 active. AID 1025;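 active = activation factor of at least 2 at 5 µM in the primary screen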;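 also: 0 = wells with 2.5 mM tranylcypromine and 1 = vehicle-only wells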
Target sequence (P33261 whole entry, looked up): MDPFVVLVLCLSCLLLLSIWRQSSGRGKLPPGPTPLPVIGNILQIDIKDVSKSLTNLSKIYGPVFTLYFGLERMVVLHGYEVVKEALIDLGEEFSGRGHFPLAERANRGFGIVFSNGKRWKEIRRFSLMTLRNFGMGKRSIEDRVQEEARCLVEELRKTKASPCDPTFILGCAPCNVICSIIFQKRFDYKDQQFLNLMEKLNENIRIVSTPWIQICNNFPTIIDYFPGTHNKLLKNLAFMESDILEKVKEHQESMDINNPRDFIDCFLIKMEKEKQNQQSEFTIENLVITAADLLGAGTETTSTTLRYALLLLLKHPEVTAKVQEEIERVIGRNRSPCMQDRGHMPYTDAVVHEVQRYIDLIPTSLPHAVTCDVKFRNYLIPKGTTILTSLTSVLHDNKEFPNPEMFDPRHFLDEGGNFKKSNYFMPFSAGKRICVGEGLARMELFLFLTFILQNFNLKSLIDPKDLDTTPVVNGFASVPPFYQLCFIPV
CYP2C9 inhib: blocks human cytochrome P450 2C9 | inhibition, % at 5 µM | CYP2C9 Supersomes, luciferin-H conversion, luminescence | AID 777 | P11712 | actives 20% (n = 96,000);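 active = blocking of liver enzyme CYP2C9 beyond about 50% at 5 µM, limit read from the data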
CYP2C19 inhib: blocks human cytochrome P450 2C19. CYP2C19 Supersomes, luciferin-H EGE luminescence, 30 min. inhibition, % at 5 µM. actives 21% (n = 96,000);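 active = CYP2C19 inhibition above a set limit at 5 µM in the primary screen, cut at about 50% in these data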;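 also: plate controls were negative control wells for no effect and 2.5 mM tranylcypromine positive control for full effect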
sEH inhibitor: blocks human soluble epoxide hydrolase activity; P34913; recombinant human sEH enzymatic activity assay; inhibition, % at 2 µM; actives 0.34% (n = 91,000); in the data active = inhibition above about 80%
CYP2C9 act: CYP2C9 (human) activation. activation factor at 5 µM. P11712. recombinant CYP2C9, luciferin-H conversion, luminescence; stronger effect = higher value; factor 1 = untreated enzyme, 0 = blocked. actives 1.4% (n = 96,000). AID 1024;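 active = activation factor of 2 or more for CYP2C9 at a 5 µM dose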;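 also: 0 = sulfaphenazole-blocked wells and 1 = vehicle-only wells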
sEH activator: increases human soluble epoxide hydrolase activity; P34913; purified human sEH enzymatic activity, activator screen; activation, % at 2 µM; actives 0.04% (n = 91,000); AID 717; in the data active = activation above about 37%
* = called active by the depositor; · = no result shown.

SMILES	CYP2C19 act	CYP2C9 inhib	CYP2C19 inhib	sEH inhibitor	CYP2C9 act	sEH activator
CCCCOc1ccc(C2C(=O)N(C3CCCCC3)CC(=O)N2CC2CCCO2)cc1 (stereo unspecified)	0.8	28.4	19.9	-6.5	0.7	7.2
O=C(CCCN1C(=O)c2ccccc2C1=O)N1CCC(c2ccccc2)C1 (stereo unspecified)	0.2	66.9*	79.2*	7.1	0.3	-5.7
O=C(O/N=C1\CCCc2ccccc21)c1ccc(F)cc1	1.1	-14.1	-10.7	1.4	1.1	-3.4
COc1cc(-c2nn3c(-c4cccnc4)nnc3s2)cc(OC)c1OC	0.3	40.4	65.6*	16.7	0.6	-15.9
Cc1nc2c(C(=O)N3CCCC3)cnn2c(C)c1Cc1c(F)cccc1Cl	0.5	-20.4	53.6*	46.4	1.2	-47.8
Cc1ccc(NC2=C(N3CCCCC3)C(=O)c3ccccc3C2=O)cc1	0.6	28.4	42.7	5.8	0.7	-4.0
COC(=O)c1sc2nc(N3CCCCC3)c3c(c2c1N)CCCC3	0.6	71.9*	37.1	3.6	0.3	-0.6
O=C(NCc1cccs1)C1CCC(CNS(=O)(=O)c2ccc(Br)s2)CC1 (stereo unspecified)	0.9	12.9	11.4	92.4*	0.9	-92.3
Cc1cc(C(=O)NCc2cccs2)cs1	0.3	17.5	73.2*	3.9	0.8	-3.2
COc1cccc(C(c2nnnn2Cc2ccc(F)cc2)N2CCC(C(N)=O)CC2)c1OC (stereo unspecified)	0.8	11.0	20.6	-8.4	0.9	6.1
O=C(CC1SC(=Nc2ccccc2)N(CCCO)C1=O)Nc1ccc(Cl)cc1 (stereo unspecified)	0.3	88.2*	73.0*	·	0.1	·
O=C(Nc1ccc(OC(=O)c2cccs2)cc1)c1ccco1	0.9	-17.7	6.9	0.3	1.2	0.3
CCN(c1ccccc1)S(=O)(=O)c1ccc(NCC2COc3ccccc3O2)nc1 (stereo unspecified)	0.5	84.1*	51.8*	·	0.2	·
CCn1c(SCc2nc3ccccc3[nH]2)nnc1-c1ccccc1OC	0	70.1*	100.4*	15.8	0.3	-16.9
CC1(C)Cc2c(c(N3CCOCC3)nc3sc4c(N5CCOCC5)nnnc4c23)CS1	0.8	77.9*	19.5	-2.1	0.2	4.9
COC(=O)c1cccc(NC(=O)c2cc3sccc3n2C)c1	0.2	53.4*	77.1*	9.5	0.5	-8.9
O=C(CSc1nnnn1C1CCCCC1)Nc1nc2c(s1)CCCC2	0.2	34.0	78.4*	4.2	0.7	-5.4
CCCOc1ccc(N2CC(C(=O)Nc3ccccc3C(=O)NCc3ccco3)CC2=O)cc1 (stereo unspecified)	0.8	61.9*	15.2	9.2	0.4	-6.0
CSc1cccc(-n2c(C)cc(C(N)=O)c2C)c1	0.3	19.4	69.4*	-2.4	0.8	2.0
CC(C)Cn1c(Br)nc2c1c(=O)n(CCC#N)c(=O)n2C	1	-7.7	1.2	4.3	1.1	-4.3
CN1C(=O)N(C)C2C1N(CN1CCCCC1)C(=O)N2CN1CCCCC1 (stereo unspecified)	1.1	-1.4	-13.5	8.7	1	-10.3
COc1cccc(N2C(=O)CC(c3c[nH]c4ccccc34)C2=O)c1 (stereo unspecified)	0.1	33.8	89.1*	7.0	0.7	-4.2
Cc1cc(C)cc(Oc2ccccc2/C=N\O)c1	0.7	-158.7	25.2	0.4	2.6*	1.6
COc1ccc(-c2nnc(N3CCC(C)CC3)c3ccccc23)cc1	0.8	27.0	18.1	-3.8	0.7	4.3
O=c1cc(C(F)(F)C(F)F)oc2ccccc12	1.2	11.2	-19.1	-5.6	0.9	5.8
SMILES	CYP2C19 act	CYP2C9 inhib	CYP2C19 inhib	sEH inhibitor	CYP2C9 act	sEH activator
COC(=O)c1ccc(C)c(NS(=O)(=O)c2ccc(C)c([N+](=O)[O-])c2)c1	0.1	79.9*	90.2*	20.9	0.2	-19.0
C[C@H](Nc1ncnc2sc3c(c12)CCC3)C(=O)O	1	5.1	-1.4	-13.1	0.9	16.4
CCOC(=O)C(Cc1cc(C(C)=O)ccc1OCC)C(=O)OCC	0.7	-12.5	28.6	6.8	1.1	-5.5
C=CCn1c(SCC(=O)Nc2ccccc2CC)nnc1-c1ccncc1	0.1	48.2	91.1*	16.6	0.5	-15.3
CC(=O)OCCN(CCOC(C)=O)c1c(C)[nH]c(=O)[nH]c1=O	1	7.6	-2.8	·	0.9	·
CCC(NC(=O)NCc1ccc2c(c1)OCO2)(C(F)(F)F)C(F)(F)F	0.1	51.6*	85.6*	22.6	0.5	-20.6
CCOC(=O)c1ccc(N=c2sc(C(=O)OC)cc(=O)n2Cc2ccco2)cc1	0.8	48.6	15.9	·	0.5	·
Cc1cc2c3nonc3ccc2n1-c1ccccc1	0.8	-1.3	18.1	-4.9	1	4.5
COCCNC(=O)c1onc(CSc2ccc(F)c(F)c2)c1C(=O)O	0.8	20.1	20.0	4.2	0.8	-3.1
COCCn1nnnc1C(c1ccc(C)cc1)N1CCN(Cc2ccc3c(c2)OCO3)CC1 (stereo unspecified)	0.5	51.4*	47.7	·	0.5	·
CC(=O)Nc1ccc(S(=O)(=O)N(C2=NCC(C)S2)c2ccccc2)cc1 (stereo unspecified)	·	·	·	-9.1	·	9.4
CCCCC(=O)Nc1ccc(C(=O)Nc2nnc(COC)s2)cc1	0.9	29.4	10.4	9.4	0.7	-9.2
COc1ccc(CCNC(=O)COc2nsnc2N2CCOCC2)cc1OC	0.9	14.7	9.4	9.6	0.9	-8.2
CC(C)C(=O)Nc1ccc(Cc2ccc(NC(=O)C(C)C)c(O)c2)cc1O	0.4	93.2*	64.4*	-1.4	0.1	0.5
CS(=O)(=O)N1CCC(C(=O)c2cccc(Cl)c2)CC1	0.2	33.2	78.9*	-8.9	0.7	12.2
CCN(CC)C(=O)CN(c1ccc(F)c(Cl)c1)S(C)(=O)=O	0.7	-6.6	32.9	-15.7	1.1	14.9
COC(=O)c1cc(-c2ccc(Br)cc2)n[nH]1	0.3	16.6	69.4*	18.4	0.8	-17.1
COC(=O)c1nn2c(C(F)(F)F)cc(-c3ccc(Br)o3)nc2c1Br	0.9	21.5	5.4	-8.2	0.8	7.4
Cc1ncsc1C(=O)Nc1nc2c(s1)CCCC2	0.3	19.4	65.9*	-1.1	0.8	-1.3
Cc1cccc(N(C(=O)c2csnn2)C(C(=O)NC(C)(C)C)c2cccs2)c1 (stereo unspecified)	0.7	6.6	31.0	5.3	0.9	-3.4
O=C(c1cc2cc(Br)cc(Br)c2oc1=O)N1CCCc2ccccc21	1.2	3.6	-19.8	5.0	1	-1.5
NC(=O)CNC(=O)[C@@H]1CC2(CC(c3cccc(Br)c3)=NO2)CN1C(=O)c1ccc(Br)cc1 (stereo partly specified)	0.8	17.5	18.5	-1.1	0.8	2.3

Source: PubChem (several laboratories)
